# In paper PMC4336329 (PLoS ONE, 2015):
# The whole screen tested about 310,000 compounds, of which about 14,000 (4.5%) showed an effect of 50% or more. Effects have a minus sign here. The full list was thinned out, with strong results kept by preference.
# Biological target: human ether-à-go-go-related gene (hERG) potassium channel (human, UniProt Q12809)
# Assay: primary screen, population patch clamp on CHO cells stably expressing hERG; higher = less effect of the substance
# 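Note: peak tail current of the secondary pulse compared with the same well before compound.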
# Sequence of human ether-à-go-go-related gene (hERG) potassium channel (Q12809 whole entry, looked up): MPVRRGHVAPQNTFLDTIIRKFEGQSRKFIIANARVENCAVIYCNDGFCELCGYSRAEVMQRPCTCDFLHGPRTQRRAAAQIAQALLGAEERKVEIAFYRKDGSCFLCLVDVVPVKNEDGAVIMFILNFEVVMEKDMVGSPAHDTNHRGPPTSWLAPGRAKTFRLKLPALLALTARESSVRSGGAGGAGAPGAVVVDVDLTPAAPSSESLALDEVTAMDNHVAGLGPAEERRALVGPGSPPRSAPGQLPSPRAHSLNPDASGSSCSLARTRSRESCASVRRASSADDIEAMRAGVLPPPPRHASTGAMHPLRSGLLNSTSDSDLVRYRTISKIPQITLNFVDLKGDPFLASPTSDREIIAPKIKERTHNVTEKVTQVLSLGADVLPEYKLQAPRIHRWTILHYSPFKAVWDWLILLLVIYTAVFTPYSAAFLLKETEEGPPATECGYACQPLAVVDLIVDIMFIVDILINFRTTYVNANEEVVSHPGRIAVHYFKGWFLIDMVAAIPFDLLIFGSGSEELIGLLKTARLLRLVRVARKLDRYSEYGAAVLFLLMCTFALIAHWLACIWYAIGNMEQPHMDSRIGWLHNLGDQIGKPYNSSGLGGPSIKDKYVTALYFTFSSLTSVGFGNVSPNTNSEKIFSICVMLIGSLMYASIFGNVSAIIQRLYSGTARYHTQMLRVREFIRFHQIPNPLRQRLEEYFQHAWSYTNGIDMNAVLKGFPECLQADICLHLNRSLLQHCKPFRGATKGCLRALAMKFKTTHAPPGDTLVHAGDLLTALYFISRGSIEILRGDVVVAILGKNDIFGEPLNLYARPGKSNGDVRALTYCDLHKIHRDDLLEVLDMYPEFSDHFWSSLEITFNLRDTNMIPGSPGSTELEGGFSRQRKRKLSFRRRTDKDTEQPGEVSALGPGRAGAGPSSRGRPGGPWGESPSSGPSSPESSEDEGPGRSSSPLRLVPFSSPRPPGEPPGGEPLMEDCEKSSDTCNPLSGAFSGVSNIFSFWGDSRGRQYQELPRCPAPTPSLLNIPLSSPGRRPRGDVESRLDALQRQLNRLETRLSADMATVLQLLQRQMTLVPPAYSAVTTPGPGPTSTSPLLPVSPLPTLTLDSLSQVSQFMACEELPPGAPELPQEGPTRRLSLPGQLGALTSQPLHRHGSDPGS
row,SMILES,"hERG current change (%, negative = inhibition) at 10uM [%]"
1,O=C1CCCC2=C1C(c1ccc(O)c(Br)c1)C1=C(CCCC1=O)N2c1ccccc1,-33
2,CCn1c(SCC(=O)N/N=C/C=C/c2ccco2)nnc1-c1ccccc1,-34.7
3,CCSc1nnc(-c2cccs2)o1,10.1
4,CCCCC(CC)CNC(=O)C1C2C=CC(C2)C1C(=O)O (centres unmarked),-4.63
5,COc1ccc(CN2C(=O)NC3(CCOc4ccccc43)C2=O)cc1F (centres unmarked),-13.4
6,COc1ccc(CNC(=O)CCCOc2cc(=O)n(C)c3ccccc23)cc1,-19.2
7,CCOC(=O)/C(C#N)=C/c1ccc(N2CCCCC2)cc1,-60.9
8,Cl.c1ccc(CCNCc2cccnc2)cc1,-0.175
9,N#C/C(=C/c1cccc(C(F)(F)F)c1)c1nc(CCN2C(=O)c3ccccc3C2=O)cs1,-0.904
10,Cl.c1ccc(COc2ccccc2CNCc2cccnc2)cc1,-8.89
11,O=C(COC(=O)c1ccc[nH]c1=O)NC1CCCCCC1,46.2
12,CCOC(=O)c1ccc(NC(=O)c2ccc(NC(=O)C3CCCO3)cc2)cc1 (centres unmarked),17
13,O=C(O)C(=O)O.Oc1ccccc1CN1CCN(C(c2ccccc2)c2ccccc2)CC1,17
14,CCOc1ccc(NCc2cccn2-c2nnc(N3CCC(C(=O)NCCCN4CCCCC4C)CC3)s2)cc1 (centres unmarked),-53.8
15,CCN(CC)CCn1c2ccccc2c2cnc(N=CN(C)C)c(C#N)c21,-31.8
16,CC(C)CNS(=O)(=O)c1ccc(CCC(=O)N2CCN(Cc3ccccc3)CC2)cc1,-35.2
17,Cc1ccccc1Nc1ncnc2c1cnn2Cc1ccccc1,-10.8
18,C#Cc1cccc(C(=O)N2CCCC(C(=O)c3ccc(OC)cc3C)C2)c1 (centres unmarked),-6.8
19,C=CCn1c(SCC(=O)NC2CC2)nc2sc(CC)cc2c1=O,-54.6
20,O=C(c1ccc(Cl)cc1)N1CCN(c2cccc3[nH]ccc23)CC1,3.68
21,O=C(Cn1c(NCCO)nc2ccccc21)NCCc1ccc(F)cc1,10.6
22,CCCCCn1c(NCc2ccco2)nc2ccccc21,-74.8
23,O=C(COC(=O)C1CCN(S(=O)(=O)c2cc([N+](=O)[O-])ccc2Cl)CC1)Nc1ncc(Cl)cc1Cl,-57.6

row,SMILES,"hERG current change (%, negative = inhibition) at 10uM [%]"
1,COCCN(CCOC)c1nc(-c2ccc([N+](=O)[O-])cc2)nc2ccccc12,-34.3
2,Clc1ccc(-c2csc(N3CCc4ccccc4C3)n2)cc1,14.3
3,CCOc1cc(C(=O)Nc2ccc([N+](=O)[O-])cn2)cc(OCC)c1OCC,-29
4,CC(=O)N1CCN(c2ccc([N+](=O)[O-])cc2C#N)CC1,-88
5,Nn1c(CSc2nc3ccccc3o2)nnc1CSc1nc2ccccc2o1,-22.8
6,CCOc1nc(Nc2ccc(OC)c(Cl)c2)nc(N2CCN(c3ccc(OC)cc3)CC2)n1,14.9
7,COc1ccc(C(C#N)C2(C)OCCO2)cc1OC (centres unmarked),-4.08
8,COC(=O)CSC1=C(C#N)C(c2ccccc2OC)C(C(=O)OC)C(=O)N1 (centres unmarked),15.6
9,C=CCn1c(SCC(=O)c2ccc(OC)cc2)nnc1-c1cc2cccc(OC)c2o1,25.8
10,COc1ccc(NCc2nnc(SCC(=O)Nc3nc(-c4ccccc4)cs3)n2-c2ccccc2)cc1,13
11,CCc1c(C)nc2ncnn2c1N1CCC(C(=O)NCc2cccc(OC)c2)CC1,-38.6
12,Cn1c(=O)c2cn(Cc3ccc(Cl)cc3)cc2n(C)c1=O,-1.75
13,CC1Cc2ccccc2N1CC(=O)NC(c1ccccc1)c1ccccc1.O=C(O)C(=O)O (centres unmarked),19.1
14,COc1ccccc1NC(=O)N(CCN1CCCC1)Cc1cc2cc(C)ccc2[nH]c1=O,-64.8
15,CCOC(=O)N1CCN(C(=O)CN(C2CCCCC2)S(=O)(=O)c2ccc(F)cc2)CC1,-25.3
16,O=C(CSc1ncn[nH]1)Nc1cccc2ccccc12,3.88
17,CSc1ccc(C(=O)C2CCCN(C(=O)c3cccnc3SC)C2)cc1 (centres unmarked),-32.4
18,c1ccc(CSc2nnc(-c3cccs3)n2Cc2ccco2)cc1,-46.8
19,CSc1nsc(SC)c1NC(=O)N1CCCC1,-13.1
20,O=c1[nH]c2ccccc2nc1C(Cl)c1ccccc1 (centres unmarked),2.52
21,Cc1ccc(C(=O)NC(=S)Nc2ccccc2C)cc1,-0.104
22,CCN(CC)C(=O)Cn1cc(S(=O)(=O)CC(=O)Nc2ccc(C(N)=O)cc2)c2ccccc21,18.2
23,Cn1c(CCN2CCCCC2)nc2cc(NC(=O)C3CCCCC3)ccc21,-60.2

row,SMILES,"hERG current change (%, negative = inhibition) at 10uM [%]"
1,CCCc1cnc(NCCNCC(O)COc2ccc(Cl)c(Cl)c2)nc1 (centres unmarked),-71.2
2,O=C(O)c1cccc(OS(=O)(=O)c2cc(Br)ccc2Br)c1,-9.65
3,CC(=O)c1ccc(-c2ccc(C(=O)NC3CCCCCC3)o2)cc1,26
4,CCCCOc1cc(C(=O)OCCN(CC)CC)ccc1N,-60.6
5,COc1ccc(N(C)S(=O)(=O)c2cccc(C(=O)NC3CCCC3)c2)cc1,-9.64
6,CSc1nc2c(cc1C#N)CCCCC2,7.65
7,O=C(NCC1CCCO1)c1cccc2ccccc12 (centres unmarked),21.2
8,Cc1cc(OCC(O)CNC(C)(C)C)ccc1Cl.Cl (centres unmarked),-4.91
9,CC1CCCCN1S(=O)(=O)c1ccc(C(=O)N2CCOCC2)cc1 (centres unmarked),16.8
10,CCOc1ccc(CC(=O)N/N=C/c2cccnc2)cc1OCC,14
11,O=C(COC(=O)c1ccc2ncsc2c1)NCc1cccc(Cl)c1,-11.2
12,N#C/C(=C\c1ccc([N+](=O)[O-])cc1)C(=O)NCCCn1ccnc1,-59.5
13,CCOC(=O)c1sc(NC(=O)C(CC)Sc2nnc3c4ccccc4n(CC)c3n2)nc1C (centres unmarked),-59.4
14,CCOc1cccc(CN2CCC(n3nccc3NC(=O)C3CCCC3)CC2)c1,-55.3
15,CCOc1ccc(C(=O)CCC(=O)N(CC)CC(=O)NCc2cccs2)cc1,-19.9
16,O=C(O)c1ccccc1NS(=O)(=O)c1ccc2c3c(cccc13)C(=O)N2,16.1
17,COc1ccc(-c2csc(N(CCCN(C)C)C(=O)c3ccc(C)cc3)n2)cc1.Cl,-68.2
18,COc1ccc(CNC(=O)CN(c2cccc(OC)c2)S(C)(=O)=O)cc1,2.47
19,COc1cccc(OCc2cc(C(=O)N3CCN(c4ccccc4OC)CC3)no2)c1,6.19
20,Cc1ccc2c(c1)N(CCC(=O)NCCN1CCOCC1)C(=O)CO2,-2.16
21,C/C(N)=C(/C#N)C(=O)COC(=O)[C@@H](NC(=O)c1ccccc1Cl)C(C)C,4.16
22,O=S(=O)(Nc1ccc(N2CCOCC2)cc1)c1cc(Cl)ccc1Cl,4.1
23,O=C(/C=C/c1ccc(Cl)c([N+](=O)[O-])c1)c1cccnc1,-6.3

row,SMILES,"hERG current change (%, negative = inhibition) at 10uM [%]"
1,Cc1oc2ccc(Br)cc2c(=O)c1-c1nn[nH]n1,3.71
2,COc1ccc(/C=N/NC(=O)c2cc(OC)c(OC)c(OC)c2)cc1CN1CCc2cc(OC)c(OC)cc2C1C (centres unmarked),-73.4
3,Cc1cc(C)nc(NC(=O)CCC2CCCC2)c1,-4.11
4,Cc1ccc(Cn2c(SCCN3CCCCC3)nc3c2c(=O)n(C)c(=O)n3C)cc1,-75.4
5,Cc1ccccc1OCc1ccc(C(=O)N2CCOCC2)o1,6.86
6,CCCn1c(=O)c2c(nc3n2CCCN3CCc2ccccc2)n(C)c1=O,-65.4
7,CCNC(=O)C(=O)N1CCC2(CC1)OCCN2S(=O)(=O)c1ccc(C)cc1,2.81
8,COc1ccc(OC)c(NC(=O)C2C(C(=O)O)C3(Cl)C(Cl)=C(Cl)C2(Cl)C3(Cl)Cl)c1 (centres unmarked),7.73
9,Cc1ccc(C)c(-n2c(SCC(=O)Nc3nonc3C)nnc2-c2ccoc2C)c1,-61.2
10,Cc1cccc(N2CCN(C(=O)c3ccc4nc(-c5ccco5)c(-c5ccco5)nc4c3)CC2C)c1 (centres unmarked),2.44
11,Cc1cccc(N2CCN(C(=O)c3cccc(N4C(=O)C5CC=CC(C)C5C4=O)c3)CC2)c1C (centres unmarked),-12.5
12,Cc1ccc(-n2ncc3c(SCC(=O)Nc4cc(C)on4)ncnc32)c(C)c1,17.9
13,Cc1cccc(OCC(=O)NNC(=O)c2cc3ccccc3oc2=O)c1,-9.32
14,CCc1ccccc1NC(=S)NC1CC2CCC(C1)N2Cc1ccc(F)cc1 (centres unmarked),-42
15,O=C(CSc1nc2c(c(=O)n1-c1ccc(F)cc1)SCC2)Nc1ccc2c(c1)OCO2,-2.35
16,CN(C)/C=C(\C#N)C(=O)N/N=C/c1ccc(F)cc1,-10.1
17,CCc1c(O)nc(SCC(N)=O)n(-c2ccccc2F)c1=O,7.56
18,COc1ccc(NC(=O)CSc2nc3ccccc3c(=O)n2CCNC(C)=O)cc1,-73.6
19,CCS(=O)(=O)c1ncc(Cl)c(C(=O)Nc2ccc(S(=O)(=O)N(C)c3ccccc3)cc2)n1,15.5
20,Cc1ccc2nc3c(cc(C(=O)NC4CCS(=O)(=O)C4)n3Cc3ccccc3)c(=O)n2c1 (centres unmarked),19.6
